# Reference: the supplement of paper PMC7366291
# Counter-ions that a name gives are not always drawn. ± gives the standard deviation of the averaged measurements.
# Test system: Danio rerio Tg(wt1b:EGFP) embryo, pronephros
# Assay: glomerular width (mean of left and right), fold change vs DMSO control; higher = wider glomerulus
# Conditions: 25 µM; exposure: 24-48 hpf
# Procedure, shortened: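 Each feature value is a fold change relative to the mean of same-day DMSO-treated embryos. Embryos of the Tg(wt1b:EGFP) zebrafish line, dechorionated, received 25 μM compound in 0.5% DMSO from 24 to 48 hpf at 28.5°C, in HEPES-buffered E3 with 0.003% PTU. Distances and angles were computed by a Fiji macro from 16 manually set reference points on maximum projections of dorsal pronephros images, and values beyond 2 SD of the feature mean were removed.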
row,Compound,glomerular width
1,CC(C)(Oc1ccc(Cl)cc1)C(=O)O [Clofibric acid],0.927 ± 0.036
2,Cc1scc2c1N(C(=O)CN1CCN(C)CC1)c1ccccc1NC2=O [Telenzepine dihydrochloride],0.937 ± 0.032
3,Nc1nc2[nH]cc(CCc3ccc(C(=O)N[C@@H](CCC(=O)O)C(=O)O)cc3)c2c(=O)[nH]1 [Pemetrexed disodium],1.08 ± 0.041
4,CCCCCCC[N+](CC)(CC)CCCCc1ccc(Cl)cc1 [Clofilium tosylate],1.04 ± 0.059
5,NC[C@H]1O[C@H](O[C@H]2[C@H](O)[C@@H](O[C@H]3O[C@H](CO)[C@@H](O)[C@H](N)[C@H]3O)[C@H](N)C[C@@H]2N)[C@H](N)C[C@@H]1O [Tobramycin],0.94 ± 0.056
6,Clc1ccc(CSC(Cn2ccnc2)c2ccc(Cl)cc2Cl)cc1 (stereo unspecified) [Sulconazole nitrate],0.798 ± 0.035
7,CC1(C)S[C@@H]2[C@H](NC(=O)Cc3ccccc3)C(=O)N2[C@H]1C(=O)O [Benzylpenicillin sodium],1.02 ± 0.014
8,CC(C)(O/N=C(\C(=O)N[C@@H]1C(=O)N2C(C(=O)[O-])=C(C[n+]3ccccc3)CS[C@H]12)c1csc(N)n1)C(=O)O [Ceftazidime pentahydrate],0.993 ± 0.046
9,CCOC(=O)C1=C[C@]2(CC)CCCN3CCc4c(n1c1ccccc41)[C@@H]32 [Vinpocetine],1.037 ± 0.0011
10,COc1ccc(Cl)cc1C(=O)NCCc1ccc(S(=O)(=O)NC(=O)NC2CCCCC2)cc1 [Glibenclamide],1.05 ± 0.023
11,CC(=O)c1ccc(S(=O)(=O)NC(=O)NC2CCCCC2)cc1 [Acetohexamide],1.05 ± 0.023
